The values below come from PMC7862700, “An all-to-all approach to the identification of sequence-specific readers for epigenetic DNA modifications on cytosine”.

Experiment in all cases: DAPPL (digital affinity profiling via proximity ligation, sequencing); 10 mM Tris-HCl pH 7.5, 50 mM NaCl, 1 mM DTT, 4% glycerol, room temperature, 30 min; GST-TFs on glutathione beads, 16-mer random dsDNA library, 0.1% formaldehyde crosslink after washing; high values mean tight binding
Holding throughout (conditions): protein: recombinant; tags: N-terminal GST; dsDNA, one strand shown

One assay deals with T1, ERF (Homo sapiens, UniProt P50548 1-548).
T1 sequence: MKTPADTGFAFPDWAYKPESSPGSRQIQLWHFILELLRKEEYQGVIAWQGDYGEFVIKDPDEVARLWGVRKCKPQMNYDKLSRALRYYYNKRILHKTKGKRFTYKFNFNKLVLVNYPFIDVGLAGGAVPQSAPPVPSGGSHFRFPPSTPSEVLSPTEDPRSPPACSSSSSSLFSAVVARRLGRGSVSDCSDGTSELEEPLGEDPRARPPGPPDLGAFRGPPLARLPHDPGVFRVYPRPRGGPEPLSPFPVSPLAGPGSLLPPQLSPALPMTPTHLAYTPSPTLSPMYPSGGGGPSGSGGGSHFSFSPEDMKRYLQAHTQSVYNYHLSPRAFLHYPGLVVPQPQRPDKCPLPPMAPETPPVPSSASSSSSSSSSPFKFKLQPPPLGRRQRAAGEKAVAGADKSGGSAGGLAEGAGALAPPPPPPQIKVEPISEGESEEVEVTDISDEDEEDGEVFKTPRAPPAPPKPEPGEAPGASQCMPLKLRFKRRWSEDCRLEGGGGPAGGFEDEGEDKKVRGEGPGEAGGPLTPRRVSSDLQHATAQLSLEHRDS
The gist of the method:
(§1)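 Each value of binding signal is a hexamer's read frequency for a factor divided by the same hexamer's frequency in the tag-only sample. Barcoded, bead-captured GST fusions of human transcription factors made in yeast were pooled with that sample and incubated with 200 nmole of a random double-stranded 16-mer DNA library in Tris/NaCl/DTT/glycerol buffer at room temperature for 30 min. Washing, 0.1% formaldehyde crosslinking, proximity ligation, PCR and Illumina NextSeq500 sequencing followed.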

The target in another assay is T2, ETV3L (Homo sapiens, UniProt Q6ZN32 1-361).
T2 sequence: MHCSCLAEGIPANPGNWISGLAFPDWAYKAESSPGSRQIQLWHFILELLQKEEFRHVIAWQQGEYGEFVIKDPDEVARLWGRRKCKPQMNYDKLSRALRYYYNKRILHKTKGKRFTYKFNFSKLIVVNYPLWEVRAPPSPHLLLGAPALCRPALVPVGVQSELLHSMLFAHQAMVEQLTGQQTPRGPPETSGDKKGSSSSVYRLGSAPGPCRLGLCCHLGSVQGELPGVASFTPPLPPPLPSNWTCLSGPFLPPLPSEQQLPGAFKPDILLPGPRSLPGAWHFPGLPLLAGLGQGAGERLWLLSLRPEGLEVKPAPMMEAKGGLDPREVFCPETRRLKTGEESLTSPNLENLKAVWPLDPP
The gist of the method: as §1

The next assay concerns the target T3, ETS2 (Homo sapiens, UniProt P15036 1-469).
T3 sequence: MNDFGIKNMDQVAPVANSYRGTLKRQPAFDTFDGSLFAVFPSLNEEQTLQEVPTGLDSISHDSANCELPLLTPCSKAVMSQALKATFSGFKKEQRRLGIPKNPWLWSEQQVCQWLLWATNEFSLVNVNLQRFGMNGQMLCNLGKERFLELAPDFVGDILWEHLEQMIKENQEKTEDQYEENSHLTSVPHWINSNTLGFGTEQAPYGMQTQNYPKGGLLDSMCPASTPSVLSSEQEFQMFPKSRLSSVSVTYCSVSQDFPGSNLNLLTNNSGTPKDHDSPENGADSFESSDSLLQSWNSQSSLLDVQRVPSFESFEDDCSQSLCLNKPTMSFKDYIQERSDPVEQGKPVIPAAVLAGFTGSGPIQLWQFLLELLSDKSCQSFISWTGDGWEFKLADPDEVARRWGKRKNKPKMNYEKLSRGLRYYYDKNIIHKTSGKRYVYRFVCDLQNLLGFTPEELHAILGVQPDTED
The gist of the method:
as §1

For a further assay, the target named is T4, SPDEF (Homo sapiens, UniProt O95238 1-335).
T4 sequence: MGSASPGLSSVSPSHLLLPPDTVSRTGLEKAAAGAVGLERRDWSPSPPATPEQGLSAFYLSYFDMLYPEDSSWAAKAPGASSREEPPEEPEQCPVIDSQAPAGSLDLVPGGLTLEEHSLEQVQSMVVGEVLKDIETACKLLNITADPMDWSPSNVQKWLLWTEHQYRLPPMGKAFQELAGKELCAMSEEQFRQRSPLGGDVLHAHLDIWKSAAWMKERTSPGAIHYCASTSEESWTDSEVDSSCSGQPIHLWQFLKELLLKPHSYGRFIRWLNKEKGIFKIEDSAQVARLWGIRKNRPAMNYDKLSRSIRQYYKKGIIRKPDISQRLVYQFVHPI
The gist of the method: as §1

Another assay has as its target T5, ETV7 (Homo sapiens, UniProt Q9Y603 1-341).
T5 sequence: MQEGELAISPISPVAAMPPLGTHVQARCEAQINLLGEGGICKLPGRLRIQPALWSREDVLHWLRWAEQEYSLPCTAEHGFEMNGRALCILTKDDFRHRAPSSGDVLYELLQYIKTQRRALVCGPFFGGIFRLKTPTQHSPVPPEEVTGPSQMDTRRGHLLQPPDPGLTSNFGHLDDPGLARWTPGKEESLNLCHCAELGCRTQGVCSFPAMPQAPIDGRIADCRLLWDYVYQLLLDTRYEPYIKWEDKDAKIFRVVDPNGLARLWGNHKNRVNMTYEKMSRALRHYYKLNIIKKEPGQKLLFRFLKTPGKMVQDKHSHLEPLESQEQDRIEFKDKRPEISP
The gist of the method:
as §1

For the next assay, the target named is T6, ELF5 (Homo sapiens, UniProt Q9UKW6-2 1-255).
T6 sequence: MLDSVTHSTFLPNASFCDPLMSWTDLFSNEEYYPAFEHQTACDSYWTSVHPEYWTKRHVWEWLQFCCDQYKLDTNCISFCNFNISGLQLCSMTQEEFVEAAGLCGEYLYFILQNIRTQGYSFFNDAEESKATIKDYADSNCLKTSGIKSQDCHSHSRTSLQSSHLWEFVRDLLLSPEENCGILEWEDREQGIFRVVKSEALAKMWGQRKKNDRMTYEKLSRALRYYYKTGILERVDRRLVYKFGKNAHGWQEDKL
The essentials: as §1

In the next assay the target is T7, ETV3 (Homo sapiens, UniProt P41162-2 1-143).
T7 sequence: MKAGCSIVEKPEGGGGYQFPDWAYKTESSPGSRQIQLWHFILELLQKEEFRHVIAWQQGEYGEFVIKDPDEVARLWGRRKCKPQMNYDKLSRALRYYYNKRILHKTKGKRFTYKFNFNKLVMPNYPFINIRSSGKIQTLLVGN
The essentials: as §1

Another assay concerns the target ETV6 (Homo sapiens, UniProt P41212 1-452). The essentials: as §1

ETV6, sequence (P41212 whole entry): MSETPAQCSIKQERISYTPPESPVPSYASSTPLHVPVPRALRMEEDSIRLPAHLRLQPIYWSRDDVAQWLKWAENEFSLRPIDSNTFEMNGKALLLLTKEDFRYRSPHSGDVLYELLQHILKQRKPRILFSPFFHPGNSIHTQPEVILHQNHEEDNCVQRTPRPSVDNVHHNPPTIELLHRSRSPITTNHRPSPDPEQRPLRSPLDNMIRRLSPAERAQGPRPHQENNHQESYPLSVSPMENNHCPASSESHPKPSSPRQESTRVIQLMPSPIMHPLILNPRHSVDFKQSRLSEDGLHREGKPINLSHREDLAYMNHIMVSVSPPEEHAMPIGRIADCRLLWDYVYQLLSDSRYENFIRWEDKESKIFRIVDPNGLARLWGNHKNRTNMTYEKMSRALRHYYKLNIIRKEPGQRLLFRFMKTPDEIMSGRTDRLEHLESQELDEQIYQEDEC

Turning to CACCCT, the binding signal with ERF was 1.09 fold enrichment (6-mer frequency, TF over GST control); with ETV3L, 1.26 fold enrichment (6-mer frequency, TF over GST control); with ETS2 it was 1.09 fold enrichment (6-mer frequency, TF over GST control); with SPDEF it was 1.13 fold enrichment (6-mer frequency, TF over GST control); with ETV7 it was 1.04 fold enrichment (6-mer frequency, TF over GST control); with ELF5 it was 1.11 fold enrichment (6-mer frequency, TF over GST control). Besides, the binding signal with ETV3 is 1.24 fold enrichment (6-mer frequency, TF over GST control); with ETV6, 1.05 fold enrichment (6-mer frequency, TF over GST control).

For AGTACT, the binding signal in the assay with ERF was 1.11 fold enrichment (6-mer frequency, TF over GST control); with ETV3L, 1.12 fold enrichment (6-mer frequency, TF over GST control); with ETS2 it was 1.23 fold enrichment (6-mer frequency, TF over GST control); with SPDEF it was 1.33 fold enrichment (6-mer frequency, TF over GST control); with ETV7 it was 1.3 fold enrichment (6-mer frequency, TF over GST control); with ELF5, 1.53 fold enrichment (6-mer frequency, TF over GST control). Also, the binding signal with ETV3 was 1.28 fold enrichment (6-mer frequency, TF over GST control); with ETV6, 1.62 fold enrichment (6-mer frequency, TF over GST control).

For the sequence CGAAGC, the binding signal in the assay with ERF was 1.38 fold enrichment (6-mer frequency, TF over GST control); in the assay with ETV3L, 1.2 fold enrichment (6-mer frequency, TF over GST control); in the assay with ETS2 it was 1.33 fold enrichment (6-mer frequency, TF over GST control); with SPDEF, 1.18 fold enrichment (6-mer frequency, TF over GST control); with ETV7, 1.44 fold enrichment (6-mer frequency, TF over GST control); with ELF5, 1.19 fold enrichment (6-mer frequency, TF over GST control). For the same sequence, the binding signal in the assay with ETV3 was 1.34 fold enrichment (6-mer frequency, TF over GST control); with ETV6, 1.14 fold enrichment (6-mer frequency, TF over GST control).

On to AAGTTG, for which the binding signal in the assay with ERF is 1.08 fold enrichment (6-mer frequency, TF over GST control); with ETV3L, 1.11 fold enrichment (6-mer frequency, TF over GST control); with ETS2, 1.11 fold enrichment (6-mer frequency, TF over GST control); with SPDEF it was 1.02 fold enrichment (6-mer frequency, TF over GST control); with ETV7, 1.26 fold enrichment (6-mer frequency, TF over GST control); in the assay with ELF5 it was 1.17 fold enrichment (6-mer frequency, TF over GST control). The binding signal with ETV3 is 1.07 fold enrichment (6-mer frequency, TF over GST control); with ETV6 it was 1.17 fold enrichment (6-mer frequency, TF over GST control).

For CGTATG, the binding signal is 1.02 fold enrichment (6-mer frequency, TF over GST control) with ERF; 1.07 fold enrichment (6-mer frequency, TF over GST control) in the assay with ETV3L; 1.11 fold enrichment (6-mer frequency, TF over GST control) with ETS2; 1.05 fold enrichment (6-mer frequency, TF over GST control) with SPDEF; 1.03 fold enrichment (6-mer frequency, TF over GST control) in the assay with ETV7; 1.04 fold enrichment (6-mer frequency, TF over GST control) with ELF5. Further, the binding signal was 1.13 fold enrichment (6-mer frequency, TF over GST control) with ETV3 and 1.02 fold enrichment (6-mer frequency, TF over GST control) in the assay with ETV6.

On to GAAATT, for which the binding signal with ERF was 1.36 fold enrichment (6-mer frequency, TF over GST control); in the assay with ETV3L it was 1.34 fold enrichment (6-mer frequency, TF over GST control); with ETS2, 1.35 fold enrichment (6-mer frequency, TF over GST control); in the assay with SPDEF, 1.25 fold enrichment (6-mer frequency, TF over GST control); in the assay with ETV7, 1.2 fold enrichment (6-mer frequency, TF over GST control); in the assay with ELF5, 1.51 fold enrichment (6-mer frequency, TF over GST control). In addition, the binding signal with ETV3 is 1.32 fold enrichment (6-mer frequency, TF over GST control); with ETV6 it was 1.41 fold enrichment (6-mer frequency, TF over GST control).

On to CCTATT, for which the binding signal is 1.6 fold enrichment (6-mer frequency, TF over GST control) with ERF; 1.64 fold enrichment (6-mer frequency, TF over GST control) with ETV3L; 1.49 fold enrichment (6-mer frequency, TF over GST control) with ETS2; 1.51 fold enrichment (6-mer frequency, TF over GST control) with SPDEF; 1.52 fold enrichment (6-mer frequency, TF over GST control) with ETV7; 1.53 fold enrichment (6-mer frequency, TF over GST control) with ELF5. Besides, the binding signal with ETV3 was 1.52 fold enrichment (6-mer frequency, TF over GST control); in the assay with ETV6, 1.59 fold enrichment (6-mer frequency, TF over GST control).

AAGAAG: the binding signal with ERF is 1.01 fold enrichment (6-mer frequency, TF over GST control); in the assay with ETV3L, 1.04 fold enrichment (6-mer frequency, TF over GST control); with ETS2, 1.04 fold enrichment (6-mer frequency, TF over GST control); with SPDEF, 1.01 fold enrichment (6-mer frequency, TF over GST control); in the assay with ETV7, 1.16 fold enrichment (6-mer frequency, TF over GST control); with ELF5, 1.12 fold enrichment (6-mer frequency, TF over GST control). The binding signal with ETV3 is 1.05 fold enrichment (6-mer frequency, TF over GST control); with ETV6, 1.16 fold enrichment (6-mer frequency, TF over GST control).

Regarding CTGACC, the binding signal with ERF is 1.34 fold enrichment (6-mer frequency, TF over GST control); in the assay with ETV3L it was 1.27 fold enrichment (6-mer frequency, TF over GST control); with ETS2, 1.38 fold enrichment (6-mer frequency, TF over GST control); with SPDEF it was 1.27 fold enrichment (6-mer frequency, TF over GST control); with ETV7, 1.29 fold enrichment (6-mer frequency, TF over GST control); with ELF5, 1.34 fold enrichment (6-mer frequency, TF over GST control). The binding signal in the assay with ETV3 was 1.4 fold enrichment (6-mer frequency, TF over GST control); in the assay with ETV6, 1.32 fold enrichment (6-mer frequency, TF over GST control).
